Several values for one entry are separate records, joined by “and”; a condition that tells them apart may be missing. Identical values can stand only once. Hit rate of the full screen: of about 400,000 compounds, about 13,000 (3.2%) were called active. Not shown: some 18% with an inconclusive outcome. The call rests on the fitted dose curve; in most records, active means well fitted cell-killing curve with a large enough effect; inconclusive means small, poorly fitted or top-dose-only effect, or effect the other way; inactive means flat fitted curve, though single readings scatter. For the sample, actives were picked, then their nearest neighbours and some compounds at random.
assay: qHTS assay for MDR1-selective chemotherapeutics: Primary screen using the drug-selected MDR subline cells KB-V1; conditions: KB-V1 MDR cells viability, CellTiter-Glo, 72 h; series mostly up to 46.1 µM; activity change, negative = cytotoxicity: at the top concentration; further: nearly all actives have a fitted effect of over 60% in size
In short: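 Compound-treated KB-V1 multidrug-resistant cells, 72 h, 37 degrees C; viability by CellTiter-Glo. Fitted qHTS curves give the values.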
On the % scale 0 is the no-effect control and ±100 the full control effect; potency means the concentration at half of the fitted maximal effect.

| SMILES | activity change, negative = cytotoxicity | Potency |
| --- | --- | --- |
| O=C1NC(=Nc2ccc(Cl)cc2)SC1Cc1cccc(Cl)c1Cl (centres undefined) | -12.8% (inactive) |  |
| C[C@@H]1CN([C@H](C)CO)C(=O)c2cc(-c3ccc(F)cc3)cnc2O[C@H]1CN(C)C(=O)c1ccc(F)cc1 | 8.9% (inactive) |  |
| Cc1nc(SCC(=O)N2CCc3ccccc3C2)c2c(C)c(C)sc2n1 |  | 18.4 µM (active) |
| CC1=C(C(=O)Nc2ccccc2)C(c2cccs2)C(C#N)=C(SCC#N)N1 (centres undefined) | -9.02% (inactive) |  |
| Cc1ccc(C)c2[nH]c(=O)c(CN(Cc3cccnc3)C(=S)NCc3ccco3)cc12 | -4.35% (inactive) |  |
| OC(c1ccc(Cl)cc1)c1ncc(-c2ccc(Cl)cc2)[nH]1 (centres undefined) | 1.01% (inactive) |  |
| COc1cc(C2c3cc4c(cc3C(O)C3COC(=O)C23)OCO4)cc(OC)c1OC (centres undefined) |  | 4.11 µM (active) and 231 nM (active) |
| CCOC(=O)C1CCN(Cc2ccc(-c3ccccc3)cc2)CC1 | 5.14% (inactive) |  |
| COc1ccc(C(=O)CC(=O)C(=O)Nc2cc([N+](=O)[O-])ccc2OC)cc1 | -1.07% (inactive) |  |
| C=CCn1cc(C(=O)NCc2ccc(Cl)cc2)c(=O)c2cc(S(=O)(=O)N(CC)CC)ccc21 |  | 18.4 µM (active) |
| CCOC(=O)c1[nH]c(C)c(C(=O)OCC(=O)N2c3ccccc3CC2C)c1C (centres undefined) |  | 2.06 µM (active) |
| COc1ccc(C=C2CCC3C(CCCC34OCCO4)C2=O)cc1 (centres undefined) | -14.5% (inactive) |  |
| CCN(CC(=O)Nc1ccc(NC(C)=O)cc1)C(=O)C1CC(=O)N(c2ccc3c(c2)OCCO3)C1 (centres undefined) | 24.5% (inactive) |  |
| Cc1ccc(C(=O)OCC(=O)N2CCCCCC2)cc1S(=O)(=O)N1CCOCC1 |  | 14.6 µM (active) |
| Cn1c(=O)[nH]c(=O)c2c1nc(CN1CCN(c3ccccc3F)CC1)n2CCc1ccccc1 | -23.1% (inactive) |  |
| CC1CCCC(C)N1C(=O)COC(=O)c1ccccc1C(=O)c1ccccc1 (centres undefined) | -3.83% (inactive) |  |
| COc1cc(CN2CCC(C(N)=O)CC2)ccc1OCc1ccccc1 | 4.51% (inactive) |  |
| CCC(=O)N1CCC(C)(C(=O)Nc2cc(OC)c(OC)c(OC)c2)C1 (centres undefined) | 5.6% (inactive) |  |
| C=C1C(=O)OC2C1CCC(C)=CCCC1(C)OC21 (centres undefined) | -25.5% (inactive) |  |
| CC(C)(C)S(=O)N1Cc2cc(C(=O)NCCCN3CCOCC3)nc(-c3cccc(-c4cc5ccccc5o4)c3)c2[C@H]1CCO (some centres undefined) | -18.9% (inactive) |  |
| Nc1ncnc2c1ncn2[C@@H]1O[C@H](C(=O)NS(=O)(=O)c2c(Cl)nc3sccn23)[C@@H](O)[C@H]1O | 1.29% (inactive) |  |
| C[C@H](CO)N1C[C@H](C)[C@H](CN(C)C(=O)Nc2ccc3c(c2)OCO3)Oc2ncc(Br)cc2C1=O | 0% (inactive) |  |
| CCS(=O)(=O)c1nc(S(=O)(=O)c2ccc(C)cc2)c(NCc2ccc(Cl)cc2)s1 | -0.968% (inactive) |  |
| Cc1[nH]n(-c2cccc(Cl)c2)c(=O)c1/C=N/n1c(C)nc2ccccc2c1=O |  | 7.31 µM (active) |
| CC(=O)Nc1c(-c2ccc(C)cc2)nc2ccc(Cl)cn12 | -4.17% (inactive) |  |

| SMILES | activity change, negative = cytotoxicity | Potency |
| --- | --- | --- |
| COc1ccc(-n2c(SC)nc3sc4c(c3c2=O)CCN(C(C)=O)C4)cc1 | -5.53% (inactive) |  |
| CC(=O)Nc1ccc(NC(=O)c2cc3sccc3n2Cc2ccc(F)cc2)cc1 | 0% (inactive) |  |
| CCOC(=O)c1cccc(NC(=O)C(Cc2ccccc2)NS(=O)(=O)c2cccc3nsnc23)c1 (centres undefined) | -8.85% (inactive) |  |
| CC1CCN(C(=O)c2ccc(CSc3ccc(Cl)cc3)cc2)CC1 |  | 18.4 µM (active) |
| COC(=O)[C@@]1(Cc2ccc(OC)cc2)[C@H]2c3cc(C(=O)N4CCCC4)n(Cc4ccc(OC(F)(F)F)cc4)c3C[C@H]2CN1C(=O)c1ccccc1 |  | 20.6 µM (active) |
| Cc1ccc(-n2ncc3c(N4CCC(C(N)=O)CC4)ncnc32)cc1 | -12.2% (inactive) |  |
| Fc1ccc(-n2ncc3c(Nc4ccc(Oc5ccccc5)cc4)ncnc32)cc1 | 0% (inactive) |  |
| Cc1cc(C)c2cc(CN(Cc3cccs3)Cc3nnnn3CC3CCCO3)c(=O)[nH]c2c1 (centres undefined) |  | 16.4 µM (active) |
| O=C(c1cn2ccccc2n1)N1CCc2c([nH]c3ccccc23)C1c1ccccn1 (centres undefined) | -24.4% (inactive) |  |
| COc1cccc(-c2nnc(SCC(=O)N3CCC(C)CC3)o2)c1 | 5.37% (inactive) |  |
| CN(CCO)C(=O)c1nc[nH]c1C(=O)N(C)Cc1ccccc1 | -5.16% (inactive) |  |
| O=C(COc1ccccc1F)NC1CC1 | -1.57% (inactive) |  |
| Cc1ccc([C@H]2N[C@]3(CCCN(Cc4ccccc4)C3=O)[C@H]3C(=O)N(Cc4ccccc4)C(=O)[C@@H]23)cc1 | 0% (inactive) |  |
| CC(C)(O)C#Cc1ccc(CN2CCC(CO)(CCc3ccccc3)CC2)cc1 | -12.5% (inactive) |  |
| CC1CCN(C(=O)CSc2nnc(-c3ccco3)n2N)CC1 | 0% (inactive) |  |
| COc1ccc([C@H]2N[C@]3(CCCN(Cc4ccco4)C3=O)[C@H]3C(=O)N(C)C(=O)[C@@H]23)cc1 | 0% (inactive) |  |
| COc1cc(C(O)c2nc(-c3cnn(C)c3)cs2)ccc1F (centres undefined) | -7.75% (inactive) |  |
| CCOC(=O)c1ccc(-c2ccc(C(=O)Nc3cccnc3)o2)cc1 | -20.6% (inactive) |  |
| COc1ccc(CCNS(=O)(=O)c2cc(-c3cc(C)no3)ccc2C)cc1OC | 14.1% (inactive) |  |
| CC(=O)NC(c1cccc(F)c1)c1nc(-c2cccc(F)c2)cs1 (centres undefined) | 2.12% (inactive) |  |
| CCOc1cccc(-c2nnc(SCC(=O)NC3CC3)n2C)c1 |  | inactive |
| COC(=O)c1ccc2nc(-c3cccc(Br)c3)c(Cc3ccc(OC)cc3C)n2c1 | -3.51% (inactive) |  |
| Cc1sc(NC(=O)c2ccc3ncsc3c2)c(C(N)=O)c1C | 16.3% (inactive) |  |
| C=CCn1c(SCC(=O)NCc2ccccc2)nnc1-c1cc(Br)ccc1O |  | 11.6 µM (active) |
| Cc1cc([N+](=O)[O-])ccc1NCc1cccc([N+](=O)[O-])c1 | -4.27% (inactive) |  |

| SMILES | activity change, negative = cytotoxicity | Potency |
| --- | --- | --- |
| O=C(NCCS(=O)(=O)N1CCN(c2ccccc2)CC1)c1cc(=O)c2ccccc2o1 | -16.5% (inactive) |  |
| O=C1c2ccccc2C(=O)N1c1ccc(S(=O)(=O)N2CCOCC2)c2ccccc12 | 17.2% (inactive) |  |
| CS(=O)(=O)N(Cc1nc2sc3c(c2c(=O)[nH]1)CCCC3)C1CCCCC1 |  | 16.4 µM (active) |
| COC(=O)[C@]12CCCCC=C1N(Cc1ccccc1)C(=O)[C@H](CC(=O)NCc1ccc(C)o1)C2 | -6.44% (inactive) |  |
| COC(=O)c1sccc1S(=O)(=O)N(CC(=O)Nc1ccc(C)c(F)c1)c1ccc(C)c(C)c1 | -27.7% (inactive) |  |
| CCOc1cc(/C=N/NC(=O)c2c(C)nc3ccc(Cl)cn23)ccc1O | 18% (inactive) |  |
| CCc1nn(CCCN2CCN(c3cccc(Cl)c3)CC2)c(=O)n1CCOc1ccccc1 |  | 6.51 µM (active) |
| Fc1cccc(Cc2c(-c3cccc(Cl)c3)nc3ccc(Br)cn23)c1 | 11.4% (inactive) |  |
| O=C(c1ncn2c1c(=O)[nH]c1ccccc12)N1CCc2ccccc2C1 | 2.78% (inactive) |  |
| Cc1cc(C)cc(NC(=O)CCS(=O)(=O)c2cc3c4c(c2)CCN4C(=O)CC3)c1 | 0% (inactive) |  |
| CN(CC(=O)Nc1cccc2c1CCCC2)S(=O)(=O)c1ccc(Cl)cc1 | -1.34% (inactive) |  |
| CNc1cnc(-c2cc(OC)c(OC)c(OC)c2)cn1 | 6.28% (inactive) |  |
| O=c1c2ccccc2nc2n1C(CSCc1cccc(C(F)(F)F)c1)CS2 (centres undefined) |  | 2.59 µM (active) |
| CCCCCC(=O)N1C[C@H](O)[C@@H](n2cc(COC(=O)c3ccccc3)nn2)C[C@@H]1c1ccc(C)cc1 | 8.62% (inactive) |  |
| CC(C)c1nc2ccc(C(=O)O)cc2[nH]1 | -8.64% (inactive) |  |
| COc1ccc(C2NC(=O)N(C)C3=C2C(=O)N(c2ccc(C(=O)O)cc2)C3)cc1 (centres undefined) | 5.43% (inactive) |  |
| COc1ccc(S(=O)(=O)N2CCC(C(=O)NCCC(=O)NCCc3cccc(F)c3)CC2)cc1 | 15.5% (inactive) |  |
| Cc1[nH]c2ccccc2c1C(=O)CN1CC(C)CC(C)C1 (centres undefined) | -4.45% (inactive) |  |
| CCOC(=O)C1(C)CCCN(C(=O)c2cccc(Cl)c2)C1 (centres undefined) | -11.5% (inactive) |  |
| CC1(C(=O)NCc2ccc3c(c2)OCO3)CCN1C(=O)Cc1cccs1 (centres undefined) | 2.58% (inactive) |  |
| O=C(CCl)NNc1nc(-c2ccccc2)c2cc(Cl)ccc2n1 | -25% (inactive) |  |
| OCCC#Cc1ccc(N2C(c3ccsc3)=Cc3ccc(F)cc3C2c2c[nH]c3ccccc23)cc1 (centres undefined) | -2.8% (inactive) |  |
| O=C(NC1CCCCC1)c1cc(C2CC2)on1 | 9.07% (inactive) |  |
| CCOC(=O)c1c(-c2ccc(-c3ccccc3)cc2)csc1NC(=O)CCC(=O)O | 23% (inactive) |  |
| C[C@@H]1CN([C@@H](C)CO)C(=O)c2cc(NS(C)(=O)=O)ccc2O[C@@H](C)CCCCO[C@H]1CN(C)C(=O)Nc1ccc2c(c1)OCO2 | 15.5% (inactive) |  |

| SMILES | activity change, negative = cytotoxicity | Potency |
| --- | --- | --- |
| Cn1c(=O)[nH]c(=O)c2c1nc(CN(Cc1ccccc1)Cc1ccccc1)n2CCN1CCOCC1 |  | 6.51 µM (active) |
| COc1ccc(NC(=O)N2CCCC(C(=O)Nc3ccccc3OC)C2)cc1 (centres undefined) | 3.84% (inactive) |  |
| O=C(CN1CCSc2ccccc21)N1CCN(c2ccccc2)CC1 | 0% (inactive) |  |
| Cc1nn(-c2ccccc2)c(Cl)c1/C=N/NC(=O)c1nn(C)cc1[N+](=O)[O-] | -21.2% (inactive) |  |
| Cc1cc2nc(-c3ccc(Cl)cc3)c(Cc3cccc(F)c3)n2c(C)c1Br | 13.2% (inactive) |  |
| COC(=O)[C@@]1(Cc2ccc(F)cc2)[C@H]2c3cc(C(=O)N4CCCC4)n(C[C@H](O)CO)c3C[C@H]2CN1C(=O)c1ccccc1 | 24.6% (inactive) |  |
| CS(=O)(=O)Nc1ccc(C(=O)N2CCCC2)cc1 | -3.08% (inactive) |  |
| CCOC(=O)c1ccc(NC(=O)c2c(NCc3cccc(OC)c3)sc3c2CCC3)cc1 | -12.7% (inactive) |  |
| COc1ccc(-c2cc(NC=O)c3ncc(-c4ccccc4)n3c2)cc1OC |  | 18.4 µM (active) |
| Cc1nn(-c2ccccc2)c(Cl)c1C(=O)Nc1ccccc1 | 0% (inactive) |  |
| COc1ccnc2c1c(=O)n(Cc1cccc(F)c1)c(=O)n2C | -0.196% (inactive) |  |
| CCNC(=O)c1cc2c(c(-c3cccc(-c4cncnc4)c3)n1)[C@H](CCO)N(C(C)=O)C2 | -5.46% (inactive) |  |
| Cc1cc(C)cc(NC(=O)CSc2ccccc2)c1 | 0% (inactive) |  |
| CCCC/C=C/c1cccc2nncn12 | 5.91% (inactive) |  |
| Cc1ccnc(SCCn2c(N(C)Cc3ccccc3)nc3c2c(=O)n(C)c(=O)n3C)n1 | -0.969% (inactive) |  |
| Clc1ccccc1CSc1nncn2c1cc1occc12 | -18.7% (inactive) |  |
| Cc1ccc(NC(=O)Cn2nnc(C(=O)NCc3ccco3)c2N)c(C)c1 | 20.9% (inactive) |  |
| Cc1ccc(OCC(=O)NC(C)c2ccccc2)c([N+](=O)[O-])n1 (centres undefined) | -8.09% (inactive) |  |
| CCC(C(=O)Nc1cc(OC)ccc1OC)n1c(=O)c(C(F)(F)F)nc2ccccc21 (centres undefined) | -3.27% (inactive) |  |
| Cc1c(Nc2cc(N3CCCC(C)C3)c3nonc3c2[N+](=O)[O-])c(=O)n(-c2ccccc2)n1C (centres undefined) | 13.6% (inactive) |  |
| Cc1[nH]n(-c2ccccc2)c(=O)c1/C=N/NC(=O)c1ccoc1C | -24.5% (inactive) |  |
| CCOC(=O)N1CCN(C(=O)C[C@@H]2C[C@@]3(C(=O)OC)CC(C)(C)CC=C3N(Cc3ccco3)C2=O)CC1 | -19.3% (inactive) |  |
| CCOc1ccccc1NC(=O)Cn1nnc(C(=O)NCc2cccs2)c1N |  | 0.58 µM (active) |
| CCNC(=O)C1(C)CCCN1C(=O)c1ccc(N(C)C)cc1 (centres undefined) | 5.84% (inactive) |  |

Reference: PubChem BioAssay AID1347076 (National Center for Advancing Translational Sciences (NCATS), 2019)
